Data published in the antibiotic and cytotoxicity screens of Wong et al. (2023).
Hit rate of the full screen: of about 39,000 compounds, about 500 (1.3%) were called active. The list comes from a sample in which actives are over-represented; it also holds similar structures and randomly drawn compounds.

Tested on: S. aureus RN4220
Assay: growth inhibition call (relative growth <= 0.2)
Details: 50 µM

| SMILES | growth inhibition call |
| --- | --- |
| CC(C)NC(=O)N(C)C[C@H]1Oc2ccc(NS(=O)(=O)c3cn(C)cn3)cc2C(=O)N([C@@H](C)CO)C[C@H]1C | inactive |
| CO[C@@H](CN(C)C(=O)C1CCOCC1)[C@@H](C)CN(C(=O)Nc1ccc(C(F)(F)F)cc1)[C@@H](C)CO | inactive |
| CCC(CC)c1nc(Nc2ccccc2)c2ccccc2n1 | active |
| CCCN(C)C[C@@H]1OCCCC[C@@H](C)Oc2ccc(NC(=O)Nc3ccc(C(F)(F)F)cc3)cc2C(=O)N([C@H](C)CO)C[C@H]1C | active |
| COc1ccc(C#Cc2ccc3c(c2)O[C@@H](CN(C)S(=O)(=O)c2ccccc2F)[C@H](C)CN([C@H](C)CO)S3(=O)=O)cc1 | inactive |
| C[C@@H]1CN([C@@H](C)CO)C(=O)Cc2cc(NS(=O)(=O)c3cccs3)ccc2O[C@H]1CN(C)S(C)(=O)=O | inactive |
| COc1cc(C)c(C=CC=CC=CC=CC(=O)O)c(C)c1C | inactive |
| CC(C)NC(=O)N(C)C[C@@H]1Oc2ccc(NC(=O)C3CCCCC3)cc2C(=O)N([C@@H](C)CO)C[C@@H]1C | inactive |
| C[C@H](CO)N1C[C@H](C)[C@H](CN(C)C(=O)CN(C)C)Oc2cc(C#Cc3ccccc3)ccc2S1(=O)=O | active |
| COc1ccc(S(=O)(=O)N(C)C[C@@H]2Oc3ccc(NS(=O)(=O)c4cccs4)cc3CC(=O)N([C@@H](C)CO)C[C@H]2C)cc1 | inactive |
| Cc1cc(C)n([C@@H](CC(=O)O)C(=O)O)n1 | inactive |
| CC(Cc1cccc(C(F)(F)F)c1)NCCOC(=O)c1ccccc1.Cl (stereo not given) | inactive |
| OC[C@H]1COc2ccccc2O1 | inactive |
| C[C@H]1[C@H](NC(=O)/C(=N\OC(C)(C)C(=O)O)c2csc(N)n2)C(=O)N1S(=O)(=O)O | inactive |
| C[C@H](CO)N1C[C@H](C)[C@@H](CN(C)C(=O)c2ccncc2)OCCCC[C@H](C)Oc2ccc(NS(=O)(=O)c3ccc(Cl)cc3)cc2C1=O | inactive |
| C[C@@H]1CN([C@H](C)CO)C(=O)c2cc(-c3ccncc3)cnc2O[C@H]1CN(C)S(=O)(=O)c1ccccc1 | inactive |
| O=C(N[C@@H](c1ccc(-c2ccccc2)cc1)c1cnccn1)C1CCN(Cc2ccc(Oc3ccccc3)cc2)CC1 | inactive |
| COCC(=O)Nc1ccc2c(c1)C(=O)N(C)C[C@@H](OC)[C@H](C)CN(Cc1ccccc1OC)[C@@H](C)CO2 | inactive |
| O=C(CCc1cn(CC(=O)N2CCC3(CC2)C(=O)NCN3c2ccccc2)nn1)NO | active |
| CCCN(C)C[C@@H]1OCCCC[C@@H](C)Oc2ccc(NS(=O)(=O)c3cn(C)cn3)cc2C(=O)N([C@@H](C)CO)C[C@@H]1C | inactive |

| SMILES | growth inhibition call |
| --- | --- |
| NC[C@@H]1O[C@H](C23CC4CC(CC(C4)C2)C3)Cc2c1ccc(O)c2O | active |
| Cc1ccc(S(=O)(=O)N(C)C[C@H]2Oc3c(NC(=O)C4CC4)cccc3C(=O)N([C@H](C)CO)C[C@@H]2C)cc1 | inactive |
| C[C@@H]1CCCCO[C@@H](CN(C)C(=O)Nc2ccc(C(F)(F)F)cc2)[C@H](C)CN([C@H](C)CO)C(=O)c2cc(NS(=O)(=O)c3cn(C)cn3)ccc2O1 | inactive |
| Cn1c(=O)c2cn3ncccc3c2n(C)c1=O | inactive |
| C[C@@H]1CN([C@H](C)CO)C(=O)Cc2cc(NC(=O)CCC(F)(F)F)ccc2O[C@H]1CN(C)S(=O)(=O)c1cn(C)cn1 | inactive |
| C=Cn1cnc2c1c(=O)n(C)c(=O)n2C | inactive |
| C[C@@H]1CN([C@@H](C)CO)C(=O)c2cc(/C=C/c3ccccc3)cnc2O[C@@H]1CN(C)C(=O)C1CCOCC1 | inactive |
| Cc1noc(C)c1NC(=O)Nc1ccc2c(c1)C(=O)N([C@@H](C)CO)C[C@@H](C)[C@H](CN(C)C(=O)Nc1ccc(F)cc1)OCCCC[C@@H](C)O2 | inactive |
| C[C@@H]1CCCCO[C@H](CN(C)C(=O)Nc2cccc3ccccc23)[C@H](C)CN([C@@H](C)CO)C(=O)c2cc(N(C)C)ccc2O1 | inactive |
| CN[C@H]1CN(c2ccc3c(=O)c(C(=O)O)cn(-c4nccs4)c3n2)C[C@@H]1OC | inactive |
| CSc1c(-c2ccc(Cl)cc2)[nH]c2ccccc12 | active |
| COc1ccc(S(=O)(=O)N(C)C[C@H]2OCCCC[C@H](C)Oc3ccc(NC(=O)CCC(F)(F)F)cc3C(=O)N([C@H](C)CO)C[C@H]2C)cc1 | inactive |
| COC1=C2C[C@H](C)C[C@H](OC)[C@@H](O)[C@H](C)/C=C(\C)[C@H](OC(N)=O)[C@H](OC)/C=C/C=C(\C)C(=O)NC(=CC1=O)C2=O | inactive |
| O=C(C[C@@H]1CC[C@@H]2[C@H](COC[C@@H](O)CN2C(=O)Nc2ccc(Cl)c(Cl)c2)O1)NCc1ccc(Cl)c(Cl)c1 | inactive |
| Cc1noc(C)c1NC(=O)Nc1ccc2c(c1)C(=O)N([C@@H](C)CO)C[C@H](C)[C@H](CN(C)S(=O)(=O)c1ccccc1)O2 | inactive |
| C[C@H]1CN([C@@H](C)CO)C(=O)Cc2cc(NS(=O)(=O)c3ccc(Cl)cc3)ccc2O[C@@H]1CN(C)S(=O)(=O)c1cn(C)cn1 | inactive |
| COc1cccc(S(=O)(=O)N[C@@H]2CC[C@H](CC(=O)NC3CCC3)O[C@@H]2CO)c1 | inactive |
| C[C@@H]1CCCCO[C@H](CN(C)C(=O)CCC(F)(F)F)[C@H](C)CN([C@H](C)CO)C(=O)c2cc(NS(=O)(=O)c3cccs3)ccc2O1 | inactive |
| CN([NH2+][O-])c1ccc(O)c(O)c1 | inactive |
| COCC(=O)N1C[C@@H](C)[C@@H](OC)CN(C)C(=O)c2cc(NC(=O)Nc3cccc(F)c3)ccc2OC[C@H]1C | inactive |
